# Bioassay records (PubChem BioAssay)
# Shown are actives, neighbours in structure and some others; about 3.3% of the full set was active somewhere.
# ERAP1 inh: ERAP1 (human) enzyme inhibition; inhibition, % at 10.7 µM; 340,000 compounds, 0.15% hits; recombinant ERAP1, Leu-AMC fluorescence, 60 min; AID 652197;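 active = mean replicate inhibition of at least 30%, or all replicates individually reaching that 30% level; inactive = mean below 30% and not every replicate reaching it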;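 note: 0% = neutral control wells and 100% = L-leucinethiol positive control wells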
# SIRT5 block: inhibitors of human sirtuin-5 desuccinylase; Q9NXA8; Purified SirT5, succinyl-peptide AMC, trypsin-coupled fluorescence; inhibition, % at 15 µM; 330,000 compounds, 1.1% hits; AID 652115; in the data active = inhibition above about 15%
# Target sequence (Q9NXA8 whole entry, looked up): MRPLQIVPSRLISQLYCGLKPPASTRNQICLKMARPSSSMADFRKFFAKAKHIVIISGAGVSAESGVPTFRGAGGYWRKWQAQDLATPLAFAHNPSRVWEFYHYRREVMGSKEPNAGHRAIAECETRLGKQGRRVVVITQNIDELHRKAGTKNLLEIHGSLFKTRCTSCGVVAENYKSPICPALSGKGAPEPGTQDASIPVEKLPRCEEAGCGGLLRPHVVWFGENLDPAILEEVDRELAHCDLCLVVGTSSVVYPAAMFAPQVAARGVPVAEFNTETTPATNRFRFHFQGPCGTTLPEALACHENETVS
# FGF22 binding: FGF22 (human) thermal shift binding; 340,000 compounds, 1.5% hits; recombinant FGF22 thermal shift, SYPRO orange fluorescence; percent of sucrose octasulfate shift, DMSO zero; activity (Tm shift, normalised), % at 9.99 µM;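 active = mean Tm shift, scaled 0 neutral to 100 positive control, at about 1.3% or above, every replicate too, limit read from the data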
# CASP6 VEID inh: blocks human caspase-6 cleavage activity; purified caspase-6, Z-VEID-R110 cleavage fluorescence; inhibition, % at 12.5 µM; 350,000 compounds, 0.53% hits; AID 686996;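 active = mean inhibition across replicates at least about 35%, with every replicate also reaching that limit, limit read from the data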;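 note: 0% = median of neutral control wells and 100% = no fluorescence left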
# Target sequence (P55212 24-179 limits assumed): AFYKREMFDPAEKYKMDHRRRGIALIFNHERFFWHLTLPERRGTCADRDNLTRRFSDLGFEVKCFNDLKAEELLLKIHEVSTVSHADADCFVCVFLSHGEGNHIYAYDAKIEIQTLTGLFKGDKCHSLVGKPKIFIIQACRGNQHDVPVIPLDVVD
# Target sequence (P55212 194-293 limits assumed): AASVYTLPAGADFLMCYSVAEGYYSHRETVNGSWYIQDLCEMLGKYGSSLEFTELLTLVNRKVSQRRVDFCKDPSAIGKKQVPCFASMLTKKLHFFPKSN
# GSIS activator: primary screen for activators of insulin secretion dependent on glucose, INS-1E cells, GLuc reporter luminescence | activation, % at 16.6 µM | 370,000 compounds, 0.61% hits | INS-1E GLuc reporter insulin secretion, 2-3 h;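 active = lowest replicate activation of at least 40%, so every replicate reaches that level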;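 note: 0% = median of neutral control wells and 100% = median of IBMX positive control wells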
# Active calls of the source: *; nt = no result given.
SMILES,ERAP1 inh,SIRT5 block,FGF22 binding,CASP6 VEID inh,GSIS activator
CN1CCN(C(=O)C[C@@H]2CC[C@H](NC(=O)Cc3ccccn3)[C@H](CO)O2)CC1,-2,-3,0,1,5
C[C@@H]1CN([C@H](C)CO)C(=O)Cc2cc(NC(=O)C3CC3)ccc2O[C@@H]1CN(C)Cc1ccccc1,-1,99*,0,-1,-6
Cc1noc(C)c1NC(=O)N(C)C[C@@H]1Oc2c(NS(=O)(=O)c3ccc(F)cc3)cccc2C(=O)N([C@H](C)CO)C[C@H]1C,2,0,0,-1,11
Cc1ccc(S(=O)(=O)N(C)C[C@H]2Oc3c(NC(=O)Nc4ccc5c(c4)OCO5)cccc3C(=O)N([C@@H](C)CO)C[C@H]2C)cc1,-5,15*,0,-2,-3
C[C@H](CO)N1C[C@H](C)[C@H](CN(C)C(=O)Nc2ccc(C(F)(F)F)cc2)OCCCC[C@H](C)Oc2ccc(NS(=O)(=O)c3ccc(F)cc3)cc2C1=O,-3,0,0,1,20
COc1cccc(C2c3c(C)nn(-c4ccc([N+](=O)[O-])cc4)c3N=C3C(=O)Nc4ccccc4N32)c1 (centres undefined),3,3,43*,-2,-12
CCC(=O)c1ccc(OCC(=O)OCC(=O)c2cc(C)n(C)c2C)cc1,-3,-3,0,36*,0
Cc1ccc(C2C(=O)c3ccccc3C2=O)cc1,-1,3,0,-2,-27
COc1ccc(S(=O)(=O)Nc2ccc3c(c2)C(=O)N([C@@H](C)CO)C[C@@H](C)[C@H](CN(C)S(=O)(=O)c2ccc(OC)cc2)OCCCC[C@H](C)O3)cc1,nt,nt,0,nt,-3
Cc1ccc(NC(=O)COC(=O)Cn2cnc3c2c(=O)n(C)c(=O)n3C)cc1Cl,-2,0,1,-4,-17
Cc1cccc(N2CCN(C(=O)c3cccn4c(=O)c5c(C)c(C)sc5nc34)CC2)c1C,nt,nt,nt,nt,156*
CCCNC(=O)Nc1ccc2c(c1)OC[C@H](C)N(C(C)=O)C[C@@H](C)[C@@H](OC)CN(C)C2=O,-4,0,0,0,1
CC(C)(C)c1ccc(OCCCC(=O)Nc2ccc(S(N)(=O)=O)cc2)cc1,-2,-3,44*,3,5
CN1CCN(C(=O)C[C@H]2CC[C@@H]3[C@H](COC[C@H](O)CN3CC3CCOCC3)O2)CC1,0,10,0,-37,8
CC(C)Oc1ccc(C(=O)CCN2CCOCC2)cc1,-4,-4,0,-1,51*
CN(Cc1ccccc1)C(=O)CN1C(=O)NC2(CCCC2)C1=O,0,-3,0,-3,28
C[C@@H]1CN([C@@H](C)CO)C(=O)Cc2cc(NC(=O)Cc3cn(C)c4ccccc34)ccc2O[C@H]1CN(C)C(=O)Nc1cccc2ccccc12,2,3,0,-1,1
COc1ccc(OCC(=O)N/N=C/C=C/c2ccccc2)cc1,0,0,43*,2,16
Cc1ccc(C(=O)N/C(=C/c2ccc(Cl)cc2)C(=O)N2CCOCC2)cc1,1,-2,0,7,51*
CS(=O)(=O)Nc1ccc2c(c1)[C@H]1C[C@H](CC(=O)NCc3cccnc3)O[C@H](CO)[C@H]1O2,0,0,0,0,7
C=CCOc1ccc(C(c2c(C(=O)O)[nH]c3ccccc23)c2c(C(=O)O)[nH]c3ccccc23)cc1,14,2,0,48*,6
C[C@H](NC(=O)N(C)C[C@@H]1OCc2ccccc2-c2c(n(C)c3ccccc23)C(=O)N([C@H](C)CO)C[C@@H]1C)c1ccccc1,nt,6,0,nt,-3
CN1[C@@H]2Cn3c(ccc(C4=CCCC4)c3=O)[C@H]1[C@@H](C(=O)N1CCCCC1)[C@@H]2CO,1,-12,0,-3,8
Cc1ccc(S(=O)(=O)N(C)C[C@@H]2Oc3ccc(NS(=O)(=O)c4ccc(Cl)cc4)cc3CC(=O)N([C@@H](C)CO)C[C@H]2C)cc1,1,9,0,0,-1
CN1CCN(C(=O)CCN2C(=O)/C(=C\c3ccccc3F)SC2=S)CC1,6,0,0,-6,-11
SMILES,ERAP1 inh,SIRT5 block,FGF22 binding,CASP6 VEID inh,GSIS activator
O=C(/C=C/c1ccco1)N1CCN(S(=O)(=O)c2ccccc2)CC1,-8,5,0,48*,-13
COc1ccc([C@@H]2[C@@H]3C(=O)N(C(C)(C)C)C(=O)[C@@H]3[C@]3(Cc4ccc(Cl)cc4)C(=O)N(c4cccc(C)c4)C(=O)N23)cc1,3,-2,1.3*,3,-17
O=C(Cc1cccnc1)N1CC(=O)N2[C@H](C1)[C@@H](c1ccc(C#CC3CCCCC3)cc1)[C@@H]2CO,nt,14,0,nt,-13
Cc1noc(C)c1S(=O)(=O)Nc1ccc2c(c1)CC(=O)N([C@H](C)CO)C[C@H](C)[C@H](CN(C)Cc1ccc(-c3ccccc3)cc1)O2,4,15*,0,1,-21
CCC(=O)N[C@@H]1C=C[C@@H](CC(=O)NCc2ccc(OC)cc2)O[C@@H]1CO,1,1,1,1,-10
CC(=O)N1CC2(C1)[C@H](c1ccccc1)[C@@H](CO)N2S(=O)(=O)c1ccccc1,-1,-3,0,2,-2
COc1ccc(C(=O)NCC(=O)OCC(=O)NC2CCCCCC2)cc1OC,-5,-1,0,0,65*
COCC(=O)Nc1ccc2c(c1)[C@H]1C[C@@H](CC(=O)N[C@H](C)c3ccccc3)O[C@H](CO)[C@H]1O2,-1,2,0,0,3
COCCOC(=O)C1=C(C)NC(=S)NC1c1cccs1 (centres undefined),1,-1,43*,nt,-1
O=C(NC1CCCCC1)N1CCc2ccccc2C1,0,nt,0,2,17
O=S(=O)(Nc1cccc(-c2ccc3nncn3n2)c1)c1ccccc1F,-2,-4,0,6,12
CC1(C(=O)Nc2ccccc2)Cc2ccccc2C(=O)O1 (centres undefined),2,-3,0,-1,11
COc1cccc(C(=O)NCC(=O)N/N=C/c2cccc(OC(=O)c3ccc([N+](=O)[O-])cc3)c2)c1,-3,-2,43*,1,4
O=C(O)CCC(=O)N1N=C(c2ccco2)CC1c1cccs1 (centres undefined),-2,4,0,34,nt
CCCC#Cc1ccc2c(c1)O[C@H](CN(C)S(=O)(=O)c1cccc(F)c1)[C@H](C)CN([C@@H](C)CO)S2(=O)=O,-1,2,0,-4,-7
COC1=CC(=O)c2nc(Cl)ccc2C1=O,2,3,0,100*,-6
COc1ccc(CCNC(=O)CCc2ccccc2)cc1OC,nt,0,1,-1,60*
NC1=C(Cl)C(=O)c2ccccc2C1=O,1,-3,0,97*,-6
O=C(N[C@H]1CC[C@H](CCn2cc(-c3ccccc3)nn2)O[C@@H]1CO)c1cnccn1,1,1,0,6,3
